Assay outcomes (PubChem)
Most compounds without a hit are left out; they make up all but 13% or so of the library.
Lassa entry inh – qHTS for Inhibitors of binding or entry into cells for Lassa Virus | 300,000 compounds, 1.2% hits | Potency, µM (highest dose often 37.9 µM), for inactives: at the highest dose activity change, negative = inhibition, actives largely listed as inhibitors | AID 540256, 2011 | Lassa virus pseudotype entry inhibition, cell reporter; calls by dose curve; tested in HEK293 cells; note: potency is the fitted concentration of half-maximal effect; % is set by controls: 0 for no effect and ±100 for the full control effect; nearly all actives have a fitted effect of over 50% in size
MARV entry inh – qHTS for inhibitors of binding or entry into cells for Marburg Virus; Marburg virus pseudotyped entry inhibition, cell reporter; Potency, µM (highest dose often 37.8 µM), for inactives: at the top dose activity change, negative = inhibition, most hits filed as inhibitors; 300,000 compounds, 1.8% hits; calls by dose curve; tested in HEK293 cells; note: potency is the fitted concentration of half-maximal effect; % is set by controls: 0 for no effect and ±100 for the full control effect
FMDV antiviral – High Throughput Screening for Foot and Mouth Disease Virus Antivirals | FMDV antiviral cell-based qHTS | 410,000 compounds, 1.2% hits | Potency, µM (titrated, usually from 57.9 µM), for the others: at the highest dose activity change, negative = inhibition, most hits filed as inhibitors; calls by dose curve; tested in HEK293T cells; note: read-out not given here; potency is the fitted concentration of half-maximal effect; % is set by controls: 0 for no effect and ±100 for the full control effect; nearly all actives have a fitted effect of over 45% in size
HCV inh – qHTS Assay for Inhibitors of Hepatitis C Virus (HCV); Huh7.5.1 HCVcc-Cre infection, luciferase reporter, 44 h; Potency, µM (doses to about 41.8 µM), inactives show at the highest dose activity change, negative = inhibition, usual class: inhibitors; 340,000 compounds, 3.4% hits; active = well fitted inhibition curve with a large enough effect; inconclusive = small, poorly fitted or top-dose-only effect, or another doubt; inactive = no such curve, though single readings can be large or run the other way; note: potency is the fitted concentration of half-maximal effect; % is set by controls: 0 for no effect and ±100 for the full control effect
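Reporter virus HCVcc-Cre (~0.5 moi) infects cells exposed to compound; seeding density 1,000 cells/well with 4 h settling beforehand. Luminescence, 15 sec read, taken 44 h post-infection following a 15 min RT substrate incubation.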
Shiga inhibitor – A qHTS for Small Molecule Inhibitors of Shiga Toxin; Vero cells, Shiga toxin protein synthesis inhibition reporter; inhibition, % at 38.7 µM; 290,000 compounds, 9.2% hits; in the data active = inhibition mostly above about 28%, no sharp cut-off; inactive = mostly below about 43%; note: 0% is about no effect
CHX counter – Cycloheximide Counterscreen for Small Molecule Inhibitors of Shiga Toxin. max response, %. cell reporter, cycloheximide protein synthesis inhibition counterscreen. 300,000 compounds, 12% hits; in the data active = max response mostly above about 13%, no sharp cut-off; inactive = mostly below about 14%; note: read at 38.3 µM for the half of the compounds with a filed dose; 0% is about no effect
An asterisk follows results filed as active; ? = inconclusive; . = not tested or not shown; [ ] = remark or other dose.

SMILES | Lassa entry inh | MARV entry inh | FMDV antiviral | HCV inh | Shiga inhibitor | CHX counter
Cc1nc(-c2cccc(NC(=O)c3cccs3)c2)cs1 | 4% | 13%[46.1 µM] | -4% | ? | 33 | 16*
CN(C)C(=O)c1ccc(-c2nc(Nc3ccc(F)cc3)c3ccccc3n2)cc1 | . | . | 42% | . | . | .
Nc1ccc(C(=O)OCC(=O)N2CCOCC2)cc1[N+](=O)[O-] | 25% | 4% | 50% | 19% | 57* | 31*
COc1cccc(N2C(=O)CC(NNC(=O)c3cccs3)C2=O)c1 (centres undefined) | 12% | 8% | 9% | -12% | 43* | 19*
Cc1ccc(C(=O)NCc2ccco2)cc1S(=O)(=O)Nc1cccc(C)c1C | ? | 21µM* | -101% | ? | 6 | -1
N#C/C(=C/c1ccc(N2CCOCC2)o1)c1nc2ccccc2[nH]1 | ? | ? | -61% | -31% | 58* | 34*
C/C(=N\N1C(=O)c2ccccc2NC1c1ccccc1)c1ccccc1O (centres undefined) | . | . | 15% | ? | 67* | 23*
COc1ccc(CNCC(O)(c2ccc(Cl)cc2)c2ccc(Cl)cc2)cc1 | ? | ? | -17% | ? | -14 | -3
O=C(N/N=C/c1cccs1)C(=O)Nc1cccc(Cl)c1 | . | . | 72% | 5% | 55* | 20*
COc1ccc(NC(=O)Nc2c(O)ccc3ccccc23)cc1 | . | . | 132% | ? | . | .
CC(=O)c1sc(NC(=O)c2cccnc2Cl)nc1C | . | . | 34% | 1% | -4 | 13
Cc1ccc(CN(c2ccc(C(=O)Nc3ccc4c(c3)OCO4)cc2)S(C)(=O)=O)cc1 | -39%[14.3 µM] | 19% | -7% | . | 17 | 12
c1ccc(COCCCc2cnc[nH]2)cc1 | . | . | -11% | . | 21 | -1
CC(=O)Nc1ccc(S(=O)(=O)Nc2nc3ccccc3nc2N2CCc3ccccc3C2)cc1 | ? | 0% | 30% | 30% | 103* | 47*
Cc1cccc(N2CCN(C(=O)c3cccc(-n4c(C)nc5cccnc54)c3)CC2C)c1 (centres undefined) | ? | . | 18µM* | . | . | .
Cc1nc(Nc2nc(CSc3ccc(Cl)cc3)cc(=O)[nH]2)nc2ccccc12 | 13% | 7% | -15% | 5% | -15 | 7
COc1cccc(-c2nc(NCCN3CCOCC3)c3ccccc3n2)c1O | -3% | -2% | -16% | 10µM* | -21 | -4
O=C(c1ccccc1)N1C(=O)C(c2ccccc2)Oc2ccccc21 (centres undefined) | ? | ? | 17% | 10% | 12 | -3
CCN(CC)CCN(C(=O)c1ccco1)c1nc2ccc(F)cc2s1 | 0%[46.1 µM] | . | 28% | . | . | .
O=C(/C=C/NNC(=O)c1ccc(Br)cc1)c1ccccc1 | ? | ? | -9% | ? | 84* | 32*
COc1ccc(/C=C/C(=O)Nc2cccc(S(=O)(=O)NC3=NCCCCC3)c2)c(OC)c1 | . | . | -5% | ? | . | .
COc1ccc(N2CC(NC(=O)c3cc4ccccc4o3)CC2=O)cc1 (centres undefined) | -1%[46.1 µM] | . | -21% | . | . | .
COc1ccc(NC(=O)CN2CCN(CC(=O)Nc3ccc(F)cc3)CC2)cc1Cl | . | . | -14% | -24% | -16 | -4
CCn1nc(C)c(Br)c1-c1nc(CS(=O)(=O)c2ccsc2)no1 | . | . | 8% | -29% | 26 | 28*
CCc1ccc(CNC(=O)c2ccc(NC(=O)C3=CSCCO3)cc2)cc1 | . | . | 0% | 2% | 21* | 33*
SMILES | Lassa entry inh | MARV entry inh | FMDV antiviral | HCV inh | Shiga inhibitor | CHX counter
O=C(CN(Cc1ccccc1Cl)C(=O)Cn1nnc(-c2cccs2)n1)NCC1CCCO1 (centres undefined) | -1% | -1% | . | 4% | -5 | 1
O=C(/C=C/NNC(=O)c1ccccc1O)c1ccccc1 | ? | 4%[46.1 µM] | 9% | 20% | . | 32*
CNc1nnc(-c2ccc(C)cc2)c2ccccc12 | 7.9µM* | 22%[46.1 µM] | -24% | ? | -27 | -1
O=C(OCc1cncs1)c1cccs1 | 19%[46.1 µM] | 10%[46.1 µM] | -4% | 12% | 19 | 5
CCc1noc(C)c1C(=O)N(CC)c1nc2c(C)cccc2s1 | -10% | ? | -19% | -10% | . | .
COc1ccc2[nH]c(=O)c(CN(Cc3ccco3)C(c3nnnn3Cc3ccccc3)C(C)C)cc2c1 (centres undefined) | ? | 13µM* | ? | ? | -34 | 1
CCc1cccc(CC)c1NC(=O)c1ccccc1 | 30%[46.1 µM] | 10%[46.1 µM] | -7% | 27% | -7 | -2
O=C(NCC(c1ccco1)S(=O)(=O)c1cccs1)c1ccc(C(F)(F)F)cc1 (centres undefined) | -18%[46.1 µM] | . | 4% | . | . | .
Cc1csc2ncc(C(=O)NCCc3ccccc3)c(=O)n12 | . | . | 3% | -2% | 48* | 45*
COc1ccc(OC)c(-c2c3cc(O)c(=O)cc-3oc3cc(O)c(O)cc23)c1 | ? | 21µM* | -26% | -12% | -3 | -5
CS(=O)(=O)c1ccc(Cl)c(NC(=O)COC(=O)CCc2c[nH]c3ccccc23)c1 | 9% | 9% | -15% | 22% | . | .
CCOc1ccc(C(=O)Nc2nnc(NC(=S)Nc3ccccc3)s2)cc1 | -8% | -4% | 8% | ? | 70* | 26*
O=C(O)C1CCN(C(=O)c2ccc(Cl)cc2)CC1 | -1% | ? | -11% | 7% | 19 | -2
COc1ccc(-c2csc3ncnc(Nc4ccccc4)c23)cc1 | 25%[46.1 µM] | . | ? | . | . | .
CCOc1ccc2nc(NC(=O)C3=NNC(=O)CC3)sc2c1 | 22% | ? | 31% | 8% | 69 | 17*
CN(C)CCCN(Cc1cc2cc3c(cc2[nH]c1=O)OCO3)C(=S)Nc1ccccc1 | ? | ? | -17% | ? | 31* | 14
O=C(CNS(=O)(=O)c1cccs1)N1CCN(c2ccccc2F)CC1 | 10%[46.1 µM] | -2%[46.1 µM] | 50% | -10% | 71* | 35*
Cc1cc(C)cc(NC(=O)c2ccc(NC(=O)C3C4CC5OC(=O)C3C5C4)cc2)c1 (centres undefined) | -26% | -1%[46.1 µM] | -25% | -21% | -5 | -3
O=C(Nc1ccc2c(c1)OCCO2)c1cccc(Br)c1 | -2%[46.1 µM] | ? | 1% | -19% | 43* | 38*
COc1cccc2c(Cl)c(CCCl)c(C)nc12 | -27%[46.1 µM] | ? | -4% | -20% | 25 | -1
Cc1ccc2nc(NC(=O)CN3C(=O)NC4(CCCC4)C3=O)sc2c1 | 1% | -3% | 26% | ? | . | .
CN(C)c1ccc(C(=O)NCC2CCCO2)cc1 (centres undefined) | ? | ? | 33% | -19% | 64* | 43*
COc1ccc(-n2cnc3sc4c(c3c2=O)CCCC4)cc1 | -12%[46.1 µM] | 4%[46.1 µM] | 7% | ? | 72* | 25
CCOCC(=O)Nc1ccc(-c2cn3cccnc3n2)cc1 | 25% | ? | 14% | 14% | 5 | 16
CN(C)/C=N/C(=S)Nc1ccc(Br)cc1F | ? | -27% | 12% | 3% | 52* | 49*
CC(C)(C)c1ccc(C2CC2C(=O)N/N=C\c2ccc[nH]2)cc1 (centres undefined) | ? | ? | -19% | 0.56µM* | 48 | 12*
CS(=O)(=O)N(CC(=O)NCC1CCCO1)c1cccc(Cl)c1 (centres undefined) | 8% | -3%[46.1 µM] | 4% | -6% | 19 | 15*
